The results in this text go back to PubChem BioAssay (NCI).

The panel holds about 83,000 compounds, 20% with a hit somewhere; the sample as a whole holds those more often.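 Plates (96-well) were seeded with cells, treated with compound at one concentration, and incubated for 48 hours before percent growth was determined.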 Calls of active or inactive are those of the source.

The experiment deals with T-47D breast. Nature of the experiment: NCI-60 one-dose screen, 48 h (100 = growth as untreated, 0 = no growth, -100 = all killed). The conditions noted are these: 10 µM unless noted. The procedure:
Growth inhibition of the T-47D human tumor cell line is measured as a screen for anti-cancer activity. Cells are grown in 96 well plates and exposed to the test compound for 48 hours. Compounds are tested at a single concentration, which is 10^-5 M for most compounds. The reported endpoint is percent growth (GI% or GIPRCNT), where numbers from 0 - 100% represent growth inhibition, and numbers from -100% - 0 represent cell death. For example, a value of 40 represents 60% growth inhibition. A value of 0 means no net growth occurred over the course of the experiment. A value of -40 indicates 40% of cells at the beginning of the experiment died by the end of the experiment. A value of -100 means all cells are dead at the end of the experiment.
NCI-60 Human Tumor Cell Lines Screen was performed using the standard one-dose NCI protocol, which is described in more detail at https://dtp.cancer.gov/discovery_development/nci-60/default.htm.
Compounds with GIPRCNT values below 10 were considered active. Activity score was based on GIPRCNT using the following formula: […]
Score is 0 for GIPRCNT values of 100 or above, 50 for GIPRCNT values of 0, and 100 for GIPRCNT values of -100.
As for `O=C(Nc1ncc(Cc2cc(Cl)ccc2Cl)s1)c1cccs1`, the growth was 44.8% (inactive).
The result for `CC(=O)[C@@H]1CC[C@]2(C(N)=O)CC[C@]3(C)[C@H](CC[C@@H]4[C@@]5(C)CCCNC(C)(C)[C@@H]5CC[C@]43C)[C@@H]12` reads 93.9% (inactive).
Under `CCOC(=O)/C(C#N)=C1/NNC(=Nc2cccnc2)S1` stands 88.7% (inactive); under `Cc1ccc(CNc2c3ccccc3nc3cc(NC(=O)CCN4CCCC4)ccc23)cc1`, 16.9% (inactive); under `COc1cccc(-c2cc(C(=O)Nc3ccc(/C=C/c4ccc(OC5CCN(C)CC5)cc4)cc3)ccc2OC)c1`, 53% (inactive).
In the case of `OC(c1cccc(C(F)(F)F)c1)c1cnccc1NC1CCCCC1` (stereo not given), the growth was 49.1% (inactive).
Under `C=C(C)[C@@H]1CC[C@]2(C(=O)N[C@@H](Cc3ccccc3)C(=O)OC)CC[C@]3(C)[C@H](CC[C@@H]4[C@@]5(C)CCC(=O)C(C)(C)[C@@H]5CC[C@]43C)[C@@H]12` stands 64.8% (inactive); under `CCOC(=O)CC1CSC(N/N=C/c2ccc(-n3cccn3)cc2)=N1` (stereo not given), 106% (inactive); under `N=C(N)c1ccc(OCCCCCCCCCCOc2ccc(C(=N)N)cc2)cc1`, -59.1% (active).
The result for `NC(=O)CSSCC(N)=O` reads 103% (inactive); that for `N#Cc1c(NC(=O)NCc2ccccc2)sc2c1CCCC2`, 40% (inactive).
Under `O=C1Nc2ccccc2/C1=C\c1c(-c2ccccc2)nc2ccccn12` stands 38.1% (inactive).
On to `Nc1c(S(=O)(=O)O)cc2c3c(cccc13)C(=O)OC2=O`, for which the growth was 96% (inactive).
Under `C=CCN1C(=O)/C(=C/C(=O)OC)S/C1=N\NC(=O)c1cc2ccc1/C=C\c1ccc(cc1)/C=C\2` stands 62.8% (inactive).
The result for `C=C1C(=O)O[C@H]2[C@H]1CC/C(COC(=O)NCCc1c[nH]c3ccc(OC)cc13)=C\CC[C@@]1(C)O[C@@H]21` reads -35.3% (active); that for `CNC(=O)c1cccc(Cn2nc(C)c(NC(=O)c3ccc(COc4ccc(C(F)(F)F)cc4C)cc3)c2C)n1`, 7.54% (active).
The result for `CCc1c(Cl)nc(N)nc1Nc1ccc(C)c(C)c1` reads 91.2% (inactive); that for `O=S(=O)(NCCNc1nccc(-c2c(-c3cccc(F)c3)nc3sccn23)n1)c1ccc(Br)cc1`, 30.5% (inactive); that for `O=C1CC(=O)OC(c2ccc([N+](=O)[O-])cc2)O1`, 17.9% (inactive).
As for `COc1cccc(-c2nc3occn3c2-c2ccnc(NCCNS(=O)(=O)c3cccc4ccccc34)n2)c1`, the growth is 87.3% (inactive).
The result for `Cc1ccc(NC(=O)Cc2ccc(/C=C/C(=O)c3ncc[nH]3)cc2)cc1` reads 38.9% (inactive); that for `COc1cc(-c2csc(NC(=O)c3cc(F)cc(C(F)(F)F)c3)n2)cc(OC)c1OC`, 19.3% (inactive); that for `COc1ccc(/C=C/c2nc(Nc3ccc(Cl)cc3)c3ccccc3n2)cc1`, 49.9% (inactive).
Under `CCCCNC(=O)Oc1ccc(/C(=C(\C)c2ccccc2)c2ccc(OCCN3CCCCC3)cc2)cc1` stands 31.6% (inactive); under `CCCCCCOc1ccc(/C=N/Nc2cc(C)nc3ccc(Cl)cc23)cc1`, 34.5% (inactive).
Under `COc1ccc(C(C)=O)c(OC)c1` stands 108% (inactive); under `[O-][n+]1c(Cl)cc(Cl)c2ccccc21`, 97.7% (inactive).
Regarding `O=C(/C=C/c1ccc(Cl)cc1)c1ccc(NC(=O)N2CCN(c3cc4c(cc3F)c(=O)c(C(=O)O)cn4C3CC3)CC2)cc1`, the growth was 76.4% (inactive).
The result for `CCCCN1C=CCN(CCCC)C1` reads 6.14% (active); that for `Cn1c2ccccc2c2c3c(c4c5ccccc5n(C)c4c21)C(=O)OC3`, 95.2% (inactive).
The result for `CC(=O)OC[C@]12CC[C@@H](C(=O)CBr)[C@@H]1[C@H]1CC[C@@H]3[C@@]4(C)CC[C@H](OC(C)=O)C(C)(C)[C@@H]4CC[C@@]3(C)[C@]1(C)CC2` reads 85.3% (inactive); that for `N#C/C(=C\c1ccc([N+](=O)[O-])s1)c1nc2cc(Cl)ccc2s1`, 58.7% (inactive).
The result for `c1ccc2cc(Cn3c(-c4cccc5ccccc45)[n+](Cc4ccc5ccccc5c4)c4c5ccccc5c5ccccc5c43)ccc2c1` reads -70.8% (active); that for `CCOC(=O)c1cc(C(=O)c2ccc(OC)c(OC)c2)n2ccc(/C=C/c3cc[n+](CC(=O)c4ccc(OC)c(OC)c4)cc3)cc12`, 89.9% (inactive).
Regarding `COc1ccc(C(=O)CC#N)cc1`, the growth is 104% (inactive).
In the case of `COC1=CC(=O)c2ccccc2C1=O`, the growth is 59% (inactive).
The result for `CCN(CC)CCOc1ccc(NC(=O)C(C(C)C)N2C(=O)/C(=C/c3ccc(Br)cc3)SC2=S)cc1` (stereo not given) reads 93.1% (inactive).
Under `CN1CCC(=C(c2ccccc2)c2ccccc2)C(c2ccccc2)C1` (stereo not given) stands 93.7% (inactive); under `COc1ccc(/C=N/NC(=O)c2cnn3c2NC(c2ccccc2)C3)cc1OC` (stereo not given), 56% (inactive).
The result for `CN1C(=O)NC(c2ccc3c(c2)OCO3)C=C1c1ccccc1` (stereo not given) reads 78.6% (inactive).
